Unmarked numbers belong to inactive results.
What was measured:
Experiment in all cases: log2 ratio of Biotin-Ahx-Ub-VS probe labelling (fragment/DMSO); higher = less target engagement (more negative = stronger competition), active = hit call of the paper (q ≤ 0.05, log2 ratio ≤ -1)
Conditions in all cases: compound concentration: 200 uM; treatment time: 3 h
ALG13 = target: T1, ALG13 (UniProt Q9NP73)
T1 sequence (whole entry): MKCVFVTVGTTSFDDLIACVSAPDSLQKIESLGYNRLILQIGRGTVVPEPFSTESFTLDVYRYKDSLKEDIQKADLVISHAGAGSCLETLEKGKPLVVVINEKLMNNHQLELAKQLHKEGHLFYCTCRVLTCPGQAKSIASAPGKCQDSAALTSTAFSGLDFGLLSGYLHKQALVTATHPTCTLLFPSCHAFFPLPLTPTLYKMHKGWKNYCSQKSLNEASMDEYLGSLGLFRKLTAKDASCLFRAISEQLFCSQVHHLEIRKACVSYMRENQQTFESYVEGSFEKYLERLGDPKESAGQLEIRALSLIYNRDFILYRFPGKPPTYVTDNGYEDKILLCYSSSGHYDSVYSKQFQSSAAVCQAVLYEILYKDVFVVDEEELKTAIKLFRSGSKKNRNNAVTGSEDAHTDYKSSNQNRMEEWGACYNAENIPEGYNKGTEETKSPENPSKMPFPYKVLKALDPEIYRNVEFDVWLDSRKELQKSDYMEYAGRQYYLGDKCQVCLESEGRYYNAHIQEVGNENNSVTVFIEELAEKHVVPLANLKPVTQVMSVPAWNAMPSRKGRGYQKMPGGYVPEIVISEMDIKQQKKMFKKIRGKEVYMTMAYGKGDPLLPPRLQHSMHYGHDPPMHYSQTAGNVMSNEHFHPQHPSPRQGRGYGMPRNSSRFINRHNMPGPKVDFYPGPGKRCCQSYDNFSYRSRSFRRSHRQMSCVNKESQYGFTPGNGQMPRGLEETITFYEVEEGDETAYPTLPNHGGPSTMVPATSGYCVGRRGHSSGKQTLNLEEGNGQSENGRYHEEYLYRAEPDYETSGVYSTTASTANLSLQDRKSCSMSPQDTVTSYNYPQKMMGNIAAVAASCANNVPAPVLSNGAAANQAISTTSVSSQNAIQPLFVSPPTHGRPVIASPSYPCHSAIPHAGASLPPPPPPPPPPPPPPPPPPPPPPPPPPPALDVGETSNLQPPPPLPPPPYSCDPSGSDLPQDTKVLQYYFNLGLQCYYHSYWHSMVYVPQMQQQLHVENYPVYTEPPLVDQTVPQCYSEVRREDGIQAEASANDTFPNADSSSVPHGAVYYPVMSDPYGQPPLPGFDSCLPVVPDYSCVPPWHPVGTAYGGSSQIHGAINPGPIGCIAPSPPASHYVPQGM
In short: (§1)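 Fragment (200 µM) or vehicle was incubated for 3 h with triplicate HEK293T lysate samples of 495 µg, which were then treated with Biotin-Ahx-Ub-VS at 0.5 µM final for 1 h. Labelled DUBs were enriched on NeutrAvidin, digested with LysC and trypsin, and analysed by diaPASEF LC-MS/MS. Values are average log2 fragment/vehicle ratios from an unpaired t-test on global-median-normalised Spectronaut label-free quantities, using proteins with ≥2 unique peptides.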

ATXN3 = ATXN3 (UniProt P54252)
In short: as §1

BAP1 = target: T2, BAP1 (UniProt Q92560)
T2 sequence (whole entry): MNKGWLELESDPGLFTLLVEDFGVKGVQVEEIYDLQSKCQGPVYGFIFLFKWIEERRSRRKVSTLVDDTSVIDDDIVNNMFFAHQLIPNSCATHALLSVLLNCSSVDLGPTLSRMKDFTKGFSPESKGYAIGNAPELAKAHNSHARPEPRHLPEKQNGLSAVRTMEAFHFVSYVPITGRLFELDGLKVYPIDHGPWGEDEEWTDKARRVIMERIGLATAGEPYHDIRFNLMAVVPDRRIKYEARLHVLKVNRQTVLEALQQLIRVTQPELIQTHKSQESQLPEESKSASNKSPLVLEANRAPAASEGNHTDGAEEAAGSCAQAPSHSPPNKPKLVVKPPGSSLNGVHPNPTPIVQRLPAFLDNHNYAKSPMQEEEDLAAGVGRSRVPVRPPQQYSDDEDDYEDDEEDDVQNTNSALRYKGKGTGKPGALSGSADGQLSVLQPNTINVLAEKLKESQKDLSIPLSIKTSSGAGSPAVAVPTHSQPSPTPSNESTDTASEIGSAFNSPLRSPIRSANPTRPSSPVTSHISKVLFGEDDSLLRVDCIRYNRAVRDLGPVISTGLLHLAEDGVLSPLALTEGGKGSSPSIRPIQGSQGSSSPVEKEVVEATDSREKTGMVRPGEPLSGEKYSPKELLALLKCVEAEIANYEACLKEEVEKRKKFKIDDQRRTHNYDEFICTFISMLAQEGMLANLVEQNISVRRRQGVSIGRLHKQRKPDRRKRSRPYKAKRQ
In short: as §1

EIF3F = EIF3F (UniProt O00303)
In short: as §1

EIF3H = EIF3H (UniProt O15372)
In short: as §1

FAM105A = target: T3, FAM105A (UniProt Q9NUU6)
T3 sequence (whole entry): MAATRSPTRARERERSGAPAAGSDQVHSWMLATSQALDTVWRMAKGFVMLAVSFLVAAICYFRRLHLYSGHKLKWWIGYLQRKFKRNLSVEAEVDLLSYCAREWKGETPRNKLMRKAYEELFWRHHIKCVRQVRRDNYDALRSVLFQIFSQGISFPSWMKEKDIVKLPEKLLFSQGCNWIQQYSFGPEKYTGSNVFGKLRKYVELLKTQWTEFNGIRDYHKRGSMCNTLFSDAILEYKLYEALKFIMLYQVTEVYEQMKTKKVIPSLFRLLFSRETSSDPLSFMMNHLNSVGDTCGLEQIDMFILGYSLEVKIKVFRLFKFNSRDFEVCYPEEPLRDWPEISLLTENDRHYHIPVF
In short: as §1

OTUB1 = OTUB1 (UniProt Q96FW1)
In short: as §1

OTUD4 = target: T4, OTUD4 (UniProt Q01804)
T4 sequence (whole entry): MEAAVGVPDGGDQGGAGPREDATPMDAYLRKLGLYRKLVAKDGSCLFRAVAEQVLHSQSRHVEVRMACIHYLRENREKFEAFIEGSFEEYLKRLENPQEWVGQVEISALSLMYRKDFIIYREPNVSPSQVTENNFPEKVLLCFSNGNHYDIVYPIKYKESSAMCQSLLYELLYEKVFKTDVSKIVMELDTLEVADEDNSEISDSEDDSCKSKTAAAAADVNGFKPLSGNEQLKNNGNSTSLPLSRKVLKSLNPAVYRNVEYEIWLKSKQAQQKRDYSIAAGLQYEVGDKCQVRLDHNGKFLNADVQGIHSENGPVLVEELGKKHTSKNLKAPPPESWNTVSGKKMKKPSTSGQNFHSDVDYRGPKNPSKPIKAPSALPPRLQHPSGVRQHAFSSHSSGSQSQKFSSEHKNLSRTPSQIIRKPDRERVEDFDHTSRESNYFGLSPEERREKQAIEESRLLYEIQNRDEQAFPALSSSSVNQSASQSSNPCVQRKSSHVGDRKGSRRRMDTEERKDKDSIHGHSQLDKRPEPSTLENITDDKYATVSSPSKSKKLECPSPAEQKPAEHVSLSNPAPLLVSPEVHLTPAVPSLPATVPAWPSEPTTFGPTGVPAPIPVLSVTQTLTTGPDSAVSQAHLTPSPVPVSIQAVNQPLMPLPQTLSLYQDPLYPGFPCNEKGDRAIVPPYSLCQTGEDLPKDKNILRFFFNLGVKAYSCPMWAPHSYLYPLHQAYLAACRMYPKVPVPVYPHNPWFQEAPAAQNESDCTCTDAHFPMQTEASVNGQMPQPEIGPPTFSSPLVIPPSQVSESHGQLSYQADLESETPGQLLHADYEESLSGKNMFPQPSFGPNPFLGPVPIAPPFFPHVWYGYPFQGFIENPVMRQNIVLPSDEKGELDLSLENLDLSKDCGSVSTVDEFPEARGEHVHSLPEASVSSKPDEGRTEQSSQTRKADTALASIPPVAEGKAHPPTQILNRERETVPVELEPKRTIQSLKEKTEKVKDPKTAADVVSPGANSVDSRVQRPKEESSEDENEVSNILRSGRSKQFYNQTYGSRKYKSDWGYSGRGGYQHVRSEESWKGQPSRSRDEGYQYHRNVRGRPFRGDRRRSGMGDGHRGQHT
In short: as §1

OTUD5 = target: T5, OTUD5 (UniProt Q96G74)
T5 sequence (whole entry): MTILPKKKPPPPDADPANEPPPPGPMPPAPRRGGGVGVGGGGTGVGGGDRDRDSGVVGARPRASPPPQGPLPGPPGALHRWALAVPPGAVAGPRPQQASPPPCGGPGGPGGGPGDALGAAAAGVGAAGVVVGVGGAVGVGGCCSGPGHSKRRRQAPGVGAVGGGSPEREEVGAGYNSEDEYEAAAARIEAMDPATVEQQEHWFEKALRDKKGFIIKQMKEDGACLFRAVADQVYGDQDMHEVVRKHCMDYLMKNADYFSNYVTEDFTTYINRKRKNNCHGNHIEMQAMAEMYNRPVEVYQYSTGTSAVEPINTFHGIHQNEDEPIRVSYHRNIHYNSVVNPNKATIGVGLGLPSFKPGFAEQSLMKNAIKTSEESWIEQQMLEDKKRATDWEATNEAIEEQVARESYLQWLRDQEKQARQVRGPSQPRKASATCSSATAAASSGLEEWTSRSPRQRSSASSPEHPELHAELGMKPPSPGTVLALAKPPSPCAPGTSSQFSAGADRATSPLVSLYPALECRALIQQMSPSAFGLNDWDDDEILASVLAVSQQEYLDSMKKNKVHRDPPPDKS
In short: as §1

EIF3H, sequence (O15372 whole entry): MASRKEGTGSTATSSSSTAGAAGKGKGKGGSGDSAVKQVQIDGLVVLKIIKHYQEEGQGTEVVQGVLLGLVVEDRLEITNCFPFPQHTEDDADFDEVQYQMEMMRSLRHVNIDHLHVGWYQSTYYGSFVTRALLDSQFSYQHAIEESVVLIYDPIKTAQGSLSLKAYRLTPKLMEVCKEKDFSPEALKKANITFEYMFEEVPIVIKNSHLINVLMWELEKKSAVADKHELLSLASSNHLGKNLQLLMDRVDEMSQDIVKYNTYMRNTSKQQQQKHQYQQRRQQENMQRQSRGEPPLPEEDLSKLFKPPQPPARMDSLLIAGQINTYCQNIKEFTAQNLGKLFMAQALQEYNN
EIF3F, sequence (O00303 whole entry): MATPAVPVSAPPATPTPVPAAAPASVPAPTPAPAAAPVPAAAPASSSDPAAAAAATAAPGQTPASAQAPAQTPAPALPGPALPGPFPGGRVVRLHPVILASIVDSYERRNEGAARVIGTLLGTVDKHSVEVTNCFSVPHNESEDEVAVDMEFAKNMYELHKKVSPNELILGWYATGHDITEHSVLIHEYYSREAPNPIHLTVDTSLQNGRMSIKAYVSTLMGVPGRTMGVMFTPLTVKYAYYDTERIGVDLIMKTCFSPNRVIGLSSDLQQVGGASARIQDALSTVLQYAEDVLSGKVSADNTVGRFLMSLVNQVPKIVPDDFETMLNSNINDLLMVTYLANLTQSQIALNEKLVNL
ATXN3, sequence (P54252 whole entry): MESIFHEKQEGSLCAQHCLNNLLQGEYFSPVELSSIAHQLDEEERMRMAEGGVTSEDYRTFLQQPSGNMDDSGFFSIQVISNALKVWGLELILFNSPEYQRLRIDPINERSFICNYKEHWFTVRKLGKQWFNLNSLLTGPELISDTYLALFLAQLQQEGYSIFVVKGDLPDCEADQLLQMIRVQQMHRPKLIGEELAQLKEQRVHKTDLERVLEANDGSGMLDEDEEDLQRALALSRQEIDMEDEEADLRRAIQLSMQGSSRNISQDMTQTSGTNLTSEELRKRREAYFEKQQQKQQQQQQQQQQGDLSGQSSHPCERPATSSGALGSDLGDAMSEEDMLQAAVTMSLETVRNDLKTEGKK
OTUB1, sequence (Q96FW1 whole entry): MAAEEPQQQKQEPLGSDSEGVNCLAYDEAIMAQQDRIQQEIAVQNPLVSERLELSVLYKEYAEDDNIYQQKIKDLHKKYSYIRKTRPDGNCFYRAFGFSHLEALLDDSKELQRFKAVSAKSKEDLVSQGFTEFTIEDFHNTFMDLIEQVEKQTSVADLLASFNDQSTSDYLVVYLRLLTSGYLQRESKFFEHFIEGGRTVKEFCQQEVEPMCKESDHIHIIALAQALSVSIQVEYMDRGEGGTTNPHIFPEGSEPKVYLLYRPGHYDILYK

Row | Structure (SMILES) | log2 ratio of Biotin-Ahx-Ub-VS probe labelling (ALG13) | log2 ratio of Biotin-Ahx-Ub-VS probe labelling (ATXN3) | log2 ratio of Biotin-Ahx-Ub-VS probe labelling (BAP1) | log2 ratio of Biotin-Ahx-Ub-VS probe labelling (EIF3F) | log2 ratio of Biotin-Ahx-Ub-VS probe labelling (EIF3H) | log2 ratio of Biotin-Ahx-Ub-VS probe labelling (FAM105A) | log2 ratio of Biotin-Ahx-Ub-VS probe labelling (OTUB1) | log2 ratio of Biotin-Ahx-Ub-VS probe labelling (OTUD4) | log2 ratio of Biotin-Ahx-Ub-VS probe labelling (OTUD5)
1 | O=C(CCl)NCc1ccc(Cl)cc1 | 0.0638 | -0.168 | -2.74 (active) | 0.0714 | -0.105 | -0.347 | 0.0283 | 0.0745 | -0.00631
2 | O=C(CCl)NC1CCC2(CC1)OCCO2 | 0.0856 | -0.347 | -0.944 | -0.268 | 0.0155 | 0.137 | -0.114 | -0.376 | -0.414
3 | CC1CN(c2ccc(NC(=O)CCl)cc2)CC(C)O1 (stereo unspecified) | -0.442 | -0.412 | -2.48 (active) | -0.0748 | 0.0832 | 0.115 | 0.133 | -0.357 | -0.371
4 | Cl.O=C(CCl)N1CCn2cncc2C1 | 0.285 | -0.224 | -0.163 | -0.0339 | 0.0971 | -0.433 | -0.000993 | 0.0549 | -0.214
5 | NC(=O)C1CCCN(C(=O)CCl)C1 (stereo unspecified) | 0.0966 | -0.171 | -0.437 | -0.000958 | 0.225 | 0.217 | -0.301 | 0.0344 | -0.159
6 | O=C(CCl)Nc1cccc(C(=O)N2CCSCC2)c1 | 0.254 | -0.874 | -3.62 (active) | -0.466 | 0.0708 | 0.0218 | -0.523 | -0.0407 | -0.638
7 | O=C(CCl)N1CCCC1c1ccsc1 (stereo unspecified) | -0.0335 | -1.15 (active) | -3.75 (active) | 0.0507 | 0.2 | 0.313 | -0.142 | -0.382 | -0.65
8 | Cl.O=C(CCl)NCc1cc2c(nc1O)CCCC2 | -0.00624 | -0.358 | -1.87 (active) | 0.116 | 0.0749 | 0.13 | -0.044 | -0.437 | -0.468
9 | CN(C)S(=O)(=O)c1ccccc1CNC(=O)CCl | 0.242 | -0.137 | -1.09 (active) | -0.0947 | 0.29 | -0.0283 | -0.0251 | -0.249 | -0.29
10 | Cc1noc(N2CCN(C(=O)CCl)CC2)n1.Cl | -0.0651 | -0.811 | -0.867 | 0.106 | -0.241 | 0.317 | 0.11 | -0.163 | -0.0833
11 | Cc1cccc(N2CCC(NC(=O)CCl)C2=O)c1 (stereo unspecified) | -0.354 | -0.569 | -4.17 (active) | -0.331 | 0.306 | 0.111 | -0.325 | -0.412 | -0.338
12 | Cl.Cn1nc2c(c1CNC(=O)CCl)CCCC2 | -0.455 | -0.903 | -2.53 (active) | -0.323 | -0.0155 | -0.099 | -0.175 | -0.319 | -0.329
13 | O=C(CCl)N1CCC(OCc2ccccc2F)CC1 | -0.0579 | -0.708 | -0.64 | -0.319 | -0.284 | -0.178 | -0.00851 | -0.169 | -0.0801
14 | Cc1ccccc1OCC(=O)N1CCN(C(=O)CCl)CC1 | -0.255 | -0.894 | -0.74 | -0.317 | 0.19 | 0.252 | -0.249 | 0.0744 | -0.161
